Most compounds without a hit are left out; they make up all but 7.4% or so of the library.
SNCA viab count: GF-AFC viability counterscreen for inhibitors of alpha-synuclein gene (SNCA) expression. HEK-293-SNCA-luc viability, GF-AFC fluorescence, 24 h. 150,000 compounds, 0.12% hits. Potency, µM (highest dose often 57.1 µM), inactives show top-dose activity change, negative = cytotoxicity, hits mostly cytotoxic. AID 1671193, 2021;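 also: 0% = DMSO-treated cells and -100% = medium-only wells without cells; nearly all actives have a fitted effect of over 30% in size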
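Cytotoxicity counterscreen: after 24 h compound treatment of genome-edited SNCA-luciferase HEK-293 cells, live-cell protease substrate GF-AFC read by fluorescence after 30 min; activity scaled between DMSO (0%) and medium-only (-100%), curves Hill-fitted.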
HEK293 tox: Cytotoxic Profiling in HEK 293 Cell Line of Diverse Libraries Using Quantitative High-Throughput Screening. HEK 293 viability, ATP luminescence (CellTiter-Glo), 48-72 h. Potency, µM (doses to about 115 µM), inactives show at the top dose activity change, negative = cytotoxicity, hits mostly inhibitors. 94,000 compounds, 6.6% hits. AID 1345083, 2018; also: nearly all actives have a fitted effect of over 60% in size
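Pintool-delivered compounds were incubated with HEK 293 cells (250 cells/well) at 37 degree Celsius for 48 or 72 hr. ATP-dependent luminescence (CellTiter-Glo) then reported remaining viable cells.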
FLuc inh: Firefly luciferase inhibition profiling of diverse chemical library using quantitative high-throughput screening; purified P. pyralis luciferase, luminescence, biochemical; Potency, µM (doses to about 115 µM), hits mostly inhibitors; 76,000 compounds, 2.5% hits; AID 1347043, 2019; also: nearly all actives have a fitted effect of over 65% in size
Target sequence (P08659 whole entry, looked up): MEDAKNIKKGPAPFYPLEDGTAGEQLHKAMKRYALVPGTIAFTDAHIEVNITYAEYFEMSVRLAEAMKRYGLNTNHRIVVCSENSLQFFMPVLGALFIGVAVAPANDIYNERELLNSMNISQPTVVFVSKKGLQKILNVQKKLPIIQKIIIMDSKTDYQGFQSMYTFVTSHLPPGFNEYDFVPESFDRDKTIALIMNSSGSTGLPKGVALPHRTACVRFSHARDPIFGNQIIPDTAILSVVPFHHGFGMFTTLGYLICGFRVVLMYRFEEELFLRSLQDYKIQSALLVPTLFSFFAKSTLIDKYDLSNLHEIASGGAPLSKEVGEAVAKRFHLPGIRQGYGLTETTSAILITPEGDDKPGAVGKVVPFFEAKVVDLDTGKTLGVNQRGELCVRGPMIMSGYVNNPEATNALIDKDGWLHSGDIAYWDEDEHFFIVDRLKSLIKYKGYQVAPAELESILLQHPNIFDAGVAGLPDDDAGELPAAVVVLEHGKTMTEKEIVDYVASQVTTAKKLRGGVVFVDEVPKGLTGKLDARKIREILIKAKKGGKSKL
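Purified P. pyralis luciferase (10nM final) in 50mM Tris acetate pH 7.5, 10mM Mg acetate, 0.01% Tween-20, 0.05% BSA with 10uM D-luciferin and 10uM ATP. Compounds titrated qHTS. Luminescence imaged on CCD.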
NPR1 antag: Natriuretic polypeptide receptor (hNpr1) antagonism - Primary qHTS | Atrial natriuretic peptide receptor 1 (Homo sapiens), P16066 | HEK293 hNpr1 GloSensor cGMP, ANP-stimulated luminescence | Potency, µM (series often up to 46.3 µM), without a hit: at the top dose activity change, negative = inhibition, actives largely listed as inhibitors | 76,000 compounds, 1.6% hits | AID 1347048, 2019; calls by dose curve; also: nearly all actives have a fitted effect of over 60% in size
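HEK293 cells stably expressing human Npr1 and cGMP GloSensor pGS-40F, loaded 2 h with 2% GloSensor reagent, given compound 30 min at room temperature. Luminescence read before and 20 min after 0.1 nM hNppA.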
3T3 cytotox: Cytotoxic Profiling in NIH 3T3 Cell Line of Diverse Libraries Using Quantitative High-Throughput Screening | Potency, µM (doses to about 96.7 µM), inactives show at the top dose activity change, negative = cytotoxicity, hits mostly inhibitors | NIH 3T3 viability, CellTiter-Glo ATP luminescence, 48-72 h | 94,000 compounds, 4.3% hits; also: nearly all actives have a fitted effect of over 55% in size
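Cytotoxicity is measured as loss of cellular ATP: NIH 3T3 cells (400/well) are exposed to compound for 48 or 72 hr at 37 °C, then CellTiter-Glo luminescence is imaged after 10 min at room temperature.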
SNCA expr inh: Primary qHTS assay for inhibitors of alpha-synuclein gene (SNCA) expression. HEK-293 SNCA-luciferase knock-in, luminescence, 24 h. Potency, µM (top dose mostly 57.2 µM), inactives show top-dose activity change, negative = inhibition, most hits filed as inhibitors. 140,000 compounds, 0.17% hits. AID 1671194, 2021;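 also: plate controls were DMSO cells for no effect and cell-free wells for full effect; nearly all actives have a fitted effect of over 45% in size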
* = called active by the depositor; i = inactive; ? = inconclusive; / = no result shown; [ ] = remark or other dose. Unless noted, calls follow the shape of the dose curve; as a rule, active = well fitted curve in the direction sought with a large enough effect; inconclusive = small, poorly fitted or top-dose-only effect, or another doubt; inactive = no such curve, though single readings can be large; an effect the other way counts as inactive or inconclusive. Unless noted, % is scaled to controls: 0 for no effect and ±100 for the full control effect; potency is read from the fitted curve at half-maximal effect.

SMILES | SNCA viab count | HEK293 tox | FLuc inh | NPR1 antag | 3T3 cytotox | SNCA expr inh
COc1cccc(C(=O)N2CCC3(CC2)CCC(O)(CN(C)C)CC3)c1 | -2% | 2% | / | / | -11% | -8%
O=C(NCc1cccnc1)C1CCN(c2ccnc3ccnn23)CC1 | 1%[87.6 µM] | ? | / | / | ? | -7%[87.6 µM]
CN1C(=O)C2(CCN(Cc3ccc(F)cc3)C2)c2ccccc21 (stereo unspecified) | ? | 71µM* | i | 14%[70.6 µM] | ? | ?
Cc1ccccc1CN1Cc2nc(-c3cnn(Cc4ccccc4)c3)ccc2OCC1=O | ? | 35µM* | i | ? | 22µM* | ?
O=C(c1cccc(Br)c1)N1CCCN(c2ccnc3ccnn23)CC1 | 8% | ? | / | / | ? | 3%
COCc1nc2nc(-c3ccccc3)c(-c3ccc(O)c(F)c3)cc2n1C | -8%[87.6 µM] | ? | ? | -26%[70.6 µM] | ? | -3%[87.6 µM]
Cc1noc(C)c1[S+](=O)([O-])NC1CCN(C(=O)c2ccc(-c3ncccc3C#N)cc2)CC1 | 13%[12.5 µM] | 5% | / | / | ? | 41%
COc1cccc(-c2cc3c(ccn3CC3CCN(C)CC3)c(N3CCOCC3)n2)c1 | -28%[87.6 µM] | 63µM* | i | 0%[70.6 µM] | 25µM* | ?
C#CCNC(=O)C1CCCN1C(=O)c1cccc(-c2cccc(OC)c2)c1 (stereo unspecified) | 5% | ? | / | / | ? | 9%
O=C(c1cc(F)ccc1F)N1CC(Oc2ccc(-c3nc(-c4ccccc4)no3)cc2)C1 | 7% | ? | ? | ? | -11% | 5%
CN(C)c1ccc(C(=O)NC2CCN(c3cc(-c4ccc(F)cc4)[nH]n3)C2)cc1 (stereo unspecified) | -10% | ? | i | -19% | ? | -10%
COc1ccc(-c2cccc(C(=O)N3CCN(C(=O)Cc4ccc(F)cc4)CC3)c2)nn1 | / | -27% | / | / | -23% | /
Cc1ccc(-c2c(C(=O)N3CCOCC3)nc3sccn23)cc1 | -3%[87.6 µM] | -16%[172 µM] | / | / | -3%[138 µM] | -18%[87.6 µM]
Cc1nn2c(c1-c1ccccc1Oc1ccccc1)N(Cc1ccc(OCC(=O)O)cc1)CCC2 | 0% | i | i | -4% | ? | -3%
O=C(O)COc1ccc(-c2nccc3c2C(=O)N(Cc2c[nH]c4ccccc24)CC(COc2ccccc2F)O3)cc1 (stereo unspecified) | -2% | i | ? | 1% | ? | 22%
COc1ccc(CNC(=O)c2nc(S(=O)(=O)Cc3ccccc3)ncc2Cl)cc1 | 25µM* | / | / | / | / | ?
COc1ccc(C(=O)NC2CCN(C(=O)c3ccc(-c4cncnc4)cc3)CC2)cc1 | -2%[12.5 µM] | -15% | / | / | -12% | -20%
O=c1c2c(n(Cc3cccnc3)n1-c1ccccc1)CN(CC1CC1)CC2 | 6%[87.6 µM] | -21%[172 µM] | i | -4%[70.6 µM] | 28µM* | ?
Cc1ccccc1CN1Cc2nc(-c3cnn(C)c3)ccc2OCC1=O | -5%[87.6 µM] | 100µM* | i | 4%[70.6 µM] | 32µM* | -1%[87.6 µM]
N#Cc1ccc(C(=O)Nc2ccc([C@H]3OCC(=O)N(C4CCOCC4)[C@@H]3CO)cc2)cc1 | 0% | -4% | i | 0% | 1% | 3%
Cc1cc(C)cc(-c2ccc(CN3CCCC3C(=O)N3CCCCC3)cc2)c1 (stereo unspecified) | -14% | ? | / | / | ? | -14%
O=C(c1ccc(F)cc1Cl)N1CCC(n2cc(-c3nc(-c4ccccc4)no3)nn2)CC1 | 12% | ? | ? | 18µM* | ? | 110%
COc1ccc(NC(=O)N2Cc3[nH]cnc3C[C@H]2c2nc(-c3ccccc3)no2)cc1 | ? | ? | 40µM* | -21%[70.6 µM] | 32µM* | 127%[87.6 µM]
COc1ccc(-n2nc(C)c([C@H]3C=C[C@@H](OC(=O)Nc4ccc(Br)cc4)C3)c2C)cc1 | -25% | ? | 35µM* | 11µM* | ? | 36%
Cc1noc(-c2ccc(OC3CN(C(=O)c4cccc5[nH]ccc45)C3)cc2)n1 | -17% | ? | 35µM* | ? | ? | 61%
SMILES | SNCA viab count | HEK293 tox | FLuc inh | NPR1 antag | 3T3 cytotox | SNCA expr inh
OCc1ccc(CN2C[C@H](O)C[C@H]2c2nc(-c3ccccc3)no2)o1 | -8%[87.6 µM] | -8%[172 µM] | 45µM* | 4%[70.6 µM] | -14%[174 µM] | 109%[87.6 µM]
CC(=O)N1CCN(C(=O)C2CCc3nnc(CN[S+](=O)([O-])c4ccccc4Cl)n32)CC1 (stereo unspecified) | 2% | -3% | / | / | -10% | 7%
O=C(NC1CCCN(c2cc(-c3ccc(Cl)cc3)[nH]n2)C1)c1ccccn1 (stereo unspecified) | -12% | 45µM* | 40µM* | -2% | ? | 10%
CN1CCC(NC(=O)c2ccc3c(c2)n(Cc2ccc(F)cc2)c(=O)c2ccnn23)CC1 | ? | 25µM* | i | 3% | 22µM* | 7%
CN(C)C(=O)C1CCCCN1Cc1ccc(-c2cccs2)cc1 (stereo unspecified) | 8%[87.6 µM] | ? | / | / | ? | 49%[87.6 µM]
COc1cccc(C(=O)NC2CCN(c3nccc(Nc4ccccc4Cl)n3)CC2)c1 | ? | ? | / | / | 35µM* | ?
O=C(NCc1cccs1)c1nc2sccn2c1-c1ccncc1 | ? | 89µM* | / | / | ? | 7%[87.6 µM]
O=C(NC1CCN(c2ccnc3ccnn23)CC1)c1cccc(Cl)c1 | -12%[87.6 µM] | ? | / | / | ? | ?
O=C1Nc2ccccc2CC12CCCCN2Cc1ccc(F)cc1 (stereo unspecified) | -5%[87.6 µM] | 79µM* | i | -2%[70.6 µM] | ? | 10%[87.6 µM]
Cn1cc(CN2CCOC[C@H]2c2ncc(-c3ccc(F)cc3F)[nH]2)c2ccccc21 | 1%[87.6 µM] | 50µM* | i | -27%[70.6 µM] | 50µM* | -23%[87.6 µM]
CN1CCN(c2cc(=O)c3ccnc(-c4ccc([S+](C)(=O)[O-])cc4)c3o2)CC1 | 4%[87.6 µM] | i | i | 1%[70.6 µM] | ? | 0%[87.6 µM]
Cc1cc(NC(=O)N2CCCC(Cn3c(C)nc4cccnc43)C2)ccc1Br (stereo unspecified) | -19% | 32µM* | i | -22% | ? | -11%
O=C(Cn1ccn2nc3c(c2c1=O)CCCCC3)Nc1ccccc1F | -14% | -26% | 45µM* | 0% | -10% | ?
CN1CCC2(C1)CN(CC1CC1)c1ccc(C(=O)NCCOc3ccccc3)cc12 (stereo unspecified) | -26%[87.6 µM] | 56µM* | i | -19%[70.6 µM] | 40µM* | -16%[87.6 µM]
COC1CN(c2cccc(F)c2)C12CCN(C(=O)CC1CCCCC1)CC2 (stereo unspecified) | -7% | 45µM* | i | -2% | ? | -15%

Compound activity (PubChem BioAssay)
